We go through 39 compounds from PubChem BioAssay (NCATS).

The structures appear in SMILES notation. “And” between values parts separate entries of the source, which are not always exact repeats. Equal values may be shown once. Inconclusive results are not listed. A call without a number means that no potency is given here. The source made the active and inactive calls. The call rests on the fitted dose curve; in most records, active means well fitted inhibition curve with a large enough effect; inconclusive means small, poorly fitted or top-dose-only effect; inactive means flat fitted curve, though single readings scatter. Positions of bridges follow the written chain, without caps; N, C: chain ends. Non-standard residues stand in square brackets, D forms with d. Residues, ends and D or L forms follow the SMILES beside them. ξ: configuration not given here. *: point of attachment. Octanoyl(6-Me) = CCC(C)CCCCC(=O)*; ξThr(3R) = C[C@@H](O)C(N)C(=O)O; dDab = NCC[C@@H](N)C(=O)O; Dab = NCC[C@H](N)C(=O)O; Nva = CCC[C@H](N)C(=O)O; Cbz = O=C(OCc1ccccc1)*
Potency means the concentration at half of the fitted maximal effect.

The test is described as follows: P-glycoprotein substrates identified in KB-8-5-11 adenocarcinoma cell line, qHTS therapeutic library screen (AID 1346987). Further: nearly all actives have a fitted effect of over 65% in size. To be noted: KB-8-5-11 (P-gp overexpressing) viability, CellTiter-Glo, 72 h; series mostly up to 44.5 µM. Summed up: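 In this qHTS, P-gp-rich KB-8-5-11 cells received library compounds across a concentration range. Viability was quantified by luminescence after 72 h at 37 degree C.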
For `CC(C)(O)Cn1c(NC(=O)c2ccc(-c3cn[nH]c3)s2)nc2cc(CN3CCOCC3)ccc21`, the Potency is 3.72 µM (active).

`Cn1cc(C[C@@H](N)C(=O)O)c2ccccc21`: the Potency entry is “inactive”.

Regarding `O=C(O)[C@H](CC(=O)N1C[C@@H]2CCCC[C@H]2C1)Cc1ccccc1`, the Potency entry is “inactive”.

As for `C[C@H](CCC(=O)O)[C@H]1CCC2C3C[C@H](O)[C@@H]4C[C@H](O)CC[C@]4(C)C3CC[C@@]21C` (some centres undefined), the Potency entry is “inactive”.

In the case of `CCCCCCCN(CC)CCCC(O)c1ccc(NS(C)(=O)=O)cc1` (centres undefined), the Potency entry is “inactive”.

For the compound `CCC[C@@H](C=O)NC(=O)[C@H](CC(C)C)NC(=O)[C@H](CC(C)C)NC(=O)OCc1ccccc1` (Cbz-Leu-Leu-[Nva]-aldehyde), the Potency was 7.43 µM (active).

Take `CC(Oc1ccc(O)cc1)(P(=O)(O)O)P(=O)(O)O`: the Potency result is “inactive”.

In the case of `N#Cc1cc(NC(=O)Nc2nnc(-c3ccncc3)s2)ccc1-c1cn[nH]c1`, the Potency result is “inactive”.

As for `COc1ccnc2[nH]cc(C(=O)C(=O)N3CCN(C(=O)c4ccccc4)C[C@@H]3C)c12`, the Potency result was “inactive”.

For `OCCNC1CCCc2c1[nH]c1ccc(-c3ccccc3)cc21` (centres undefined), the Potency was 6.51 µM (active).

As for `COc1cc(C=CC(=O)CC(=O)C=Cc2ccc(O)c(OC)c2)ccc1O`, the Potency is 48.1 µM (active).

Consider `CC(=O)NC(CS)C(=O)O` (centres undefined), for which the Potency result is “inactive”.

Consider `C[C@@H](Cc1cc2c(c(C(N)=O)c1)N(CCCO)CC2)NCCOc1ccccc1OCC(F)(F)F`, for which the Potency result was “inactive”.

On to `COc1cc([C@@H]2c3cc4c(cc3[C@H](O)[C@H]3COC(=O)[C@@H]23)OCO4)cc(OC)c1OC`, for which the Potency was 0.418 µM (active).

Take `CC(C)N1[N]C(=C2C=c3cc(O)ccc3=N2)c2c(N)ncnc21`: the Potency is 0.105 µM (active).

With `CCOC(=O)C1=C(C)NC(=S)NC1c1cccc(O)c1` (centres undefined), the Potency was 4.18 µM (active).

As for `C=C1C(=O)O[C@H]2[C@@H]1CCC(C)=CCC[C@@]1(C)O[C@@H]21`, the Potency is 23.5 µM (active).

Regarding `O=C(CCCCCCC(=O)Nc1cccnc1)NO`, the Potency is 18.7 µM (active).

As for `NC(=O)c1ncn([C@@H]2O[C@H](CO)[C@@H](O)[C@@H]2O)c1O`, the Potency entry was “inactive”.

As to `CN(C)c1ccc(C(=O)NCCCCCCC(=O)NO)cc1`, the Potency was 3.72 µM (active).

In the case of `NC(=O)c1cccc(-c2cccc(OC(=O)NC3CCCCC3)c2)c1`, the Potency result is “inactive”.

For `O=C(CN1C(=O)C2(CCCC2)NC[C@H]1c1cc(F)cc(F)c1)Nc1ccc2c(c1)C[C@@]1(C2)C(=O)Nc2ncccc21`, the Potency result is “inactive”.

Turning to `CC(C)(C)[N+]([O-])=Cc1ccc(S(=O)(=O)O)cc1S(=O)(=O)O`, the Potency result was “inactive”.

On to `NC(=O)c1ncn([C@@H]2O[C@H](CO)[C@@H](O)[C@@H]2O)c1N`, for which the Potency entry is “inactive”.

Take `CC1(C)CC(O)CC(C)(C)N1[O]`: the Potency result is “inactive”.

On to `CS[C@H]1SC[C@@H]2C(=O)N(C)[C@H](C(C)C)C(=O)OC[C@H](NC(=O)c3cnc4ccccc4n3)C(=O)N[C@H](C)C(=O)N(C)[C@@H]1C(=O)N(C)[C@H](C(C)C)C(=O)OC[C@H](NC(=O)c1cnc3ccccc3n1)C(=O)N[C@H](C)C(=O)N2C`, for which the Potency was 0.59 µM (active).

For the compound `Cc1cnc(Nc2ccc(CN3CCOCC3)cc2)nc1Nc1cccc(S(=O)(=O)NC(C)(C)C)c1`, the Potency was 3.32 µM (active) and 1.84 µM (active).

With `Cc1onc(-c2ccccc2)c1C(=O)N[C@@H]1C(=O)N2[C@@H](C(=O)O)C(C)(C)S[C@@H]12`, the Potency entry was “inactive”.

In the case of `CC(C)OC(=O)[C@H](C)N[P@](=O)(OC[C@H]1O[C@@H](n2ccc(=O)[nH]c2=O)[C@](C)(F)[C@H]1O)Oc1ccccc1`, the Potency result was “inactive”.

Take `CC(=O)NCC(=O)N1[C@H]2CC[C@H]1c1cc(Nc3ncc(C(F)(F)F)c(NC4CCC4)n3)ccc12`: the Potency was 3.72 µM (active).

As to `O=C(C=CC#Cc1cccc(NS(=O)(=O)c2ccccc2)c1)NO`, the Potency was 4.69 µM (active).

Regarding `O=C(c1ccc(F)cc1)N1CCC[C@H](c2nc(-c3ccc(F)cc3)no2)C1`, the Potency is 0.118 µM (active).

Turning to `OC[C@H]1OC(O)C[C@@H](O)[C@H]1O` (some centres undefined), the Potency entry was “inactive”.

`CCCCCCCCCCCC(CC1OC(=O)C1CCCCCC)OC(=O)C(CC(C)C)NC=O` (centres undefined): the Potency entry was “inactive”.

Turning to `CC(=O)OCC(=O)[C@@]12N=C(C)O[C@H]1C[C@H]1[C@@H]3CCC4=CC(=O)C=C[C@]4(C)[C@@H]3[C@@H](O)C[C@@]12C`, the Potency entry was “inactive”.

For `O=C(O)CCCCCC(=O)NN=C1CCCC1`, the Potency result is “inactive”.

`CCCCOc1ccc(C(=O)Nc2ccc(F)cc2F)cc1`: the Potency result was “inactive”.

As for `CN[C@@H]1C[C@H]2O[C@@](C)([C@H]1OC)n1c3ccccc3c3c4c(c5c6ccccc6n2c5c31)C(=O)N[C@H]4O`, the Potency is 1.87 µM (active).

`CCC(C)CCCCC(=O)N[C@@H](CCN)C(=O)NC(C(=O)N[C@H](CCN)C(=O)N[C@@H]1CCNC(=O)C([C@@H](C)O)NC(=O)[C@@H](CCN)NC(=O)[C@@H](CCN)NC(=O)[C@@H](CC(C)C)NC(=O)[C@H](Cc2ccccc2)NC(=O)[C@H](CCN)NC1=O)[C@@H](C)O` (stereo partly drawn) ({Octanoyl(6-Me)}-[Dab][ξThr(3R)][dDab][dDab][Dab]F[dL][dDab][dDab][ξThr(3R)]; lactam 4-C): the Potency entry was “inactive”.
